The values below come from PubChem BioAssay.

The source made the active and inactive calls.

Experiment [1] is described as follows: binders of probe aFSTL3 on microarray, primary screen, stem cell growth factor project, biochemical, small-molecule microarray, fluorescence 635/667 (AID 1064).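 Further: measures binding of the biotinylated anti-FSTL3 antibody to printed compounds.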 The conditions noted are these: higher = more signal.
Experiment [2] in a line: binders from COS7 lysate, DM2A8 probe, primary screen, torsin A project, cell lysate, small-molecule microarray, fluorescence 635/667 (AID 1065). The conditions noted are these: higher = more signal, COS7 lysate expressing mutant human TOR1A.
Experiment [3] can be described thus: binders of probe aFGF2 on microarray, primary screen, stem cell growth factor project, biochemical, small-molecule microarray, fluorescence 635/667 (AID 1067).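 Further: measures binding of biotinylated aFGF2 protein to printed compounds on slides; z-score merges feature fluorescence and signal-to-noise across triplicate slides.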 The conditions noted are these: higher = more signal.
Experiment [4] in a line: binders of probe aFGF10 on microarray, primary screen, stem cell growth factor project, biochemical, small-molecule microarray, fluorescence 635/667 (AID 1071).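 Further: score merges 667 nm spot intensity and signal to noise from triplicate slides.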 The conditions noted are these: higher = more signal.
For experiment [5], the target named is Neurogenic locus notch homolog protein 2 (Homo sapiens) (UniProt Q04721). Briefly: Notch2 binders on small-molecule microarrays, primary screen, biochemical, small-molecule microarray, 635 nm fluorescence, stem cell growth factors (AID 1073). The conditions noted are these: Notch2 binding, higher = more signal.
Neurogenic locus notch homolog protein 2 (Homo sapiens), sequence (Q04721 whole entry, looked up, canonical isoform): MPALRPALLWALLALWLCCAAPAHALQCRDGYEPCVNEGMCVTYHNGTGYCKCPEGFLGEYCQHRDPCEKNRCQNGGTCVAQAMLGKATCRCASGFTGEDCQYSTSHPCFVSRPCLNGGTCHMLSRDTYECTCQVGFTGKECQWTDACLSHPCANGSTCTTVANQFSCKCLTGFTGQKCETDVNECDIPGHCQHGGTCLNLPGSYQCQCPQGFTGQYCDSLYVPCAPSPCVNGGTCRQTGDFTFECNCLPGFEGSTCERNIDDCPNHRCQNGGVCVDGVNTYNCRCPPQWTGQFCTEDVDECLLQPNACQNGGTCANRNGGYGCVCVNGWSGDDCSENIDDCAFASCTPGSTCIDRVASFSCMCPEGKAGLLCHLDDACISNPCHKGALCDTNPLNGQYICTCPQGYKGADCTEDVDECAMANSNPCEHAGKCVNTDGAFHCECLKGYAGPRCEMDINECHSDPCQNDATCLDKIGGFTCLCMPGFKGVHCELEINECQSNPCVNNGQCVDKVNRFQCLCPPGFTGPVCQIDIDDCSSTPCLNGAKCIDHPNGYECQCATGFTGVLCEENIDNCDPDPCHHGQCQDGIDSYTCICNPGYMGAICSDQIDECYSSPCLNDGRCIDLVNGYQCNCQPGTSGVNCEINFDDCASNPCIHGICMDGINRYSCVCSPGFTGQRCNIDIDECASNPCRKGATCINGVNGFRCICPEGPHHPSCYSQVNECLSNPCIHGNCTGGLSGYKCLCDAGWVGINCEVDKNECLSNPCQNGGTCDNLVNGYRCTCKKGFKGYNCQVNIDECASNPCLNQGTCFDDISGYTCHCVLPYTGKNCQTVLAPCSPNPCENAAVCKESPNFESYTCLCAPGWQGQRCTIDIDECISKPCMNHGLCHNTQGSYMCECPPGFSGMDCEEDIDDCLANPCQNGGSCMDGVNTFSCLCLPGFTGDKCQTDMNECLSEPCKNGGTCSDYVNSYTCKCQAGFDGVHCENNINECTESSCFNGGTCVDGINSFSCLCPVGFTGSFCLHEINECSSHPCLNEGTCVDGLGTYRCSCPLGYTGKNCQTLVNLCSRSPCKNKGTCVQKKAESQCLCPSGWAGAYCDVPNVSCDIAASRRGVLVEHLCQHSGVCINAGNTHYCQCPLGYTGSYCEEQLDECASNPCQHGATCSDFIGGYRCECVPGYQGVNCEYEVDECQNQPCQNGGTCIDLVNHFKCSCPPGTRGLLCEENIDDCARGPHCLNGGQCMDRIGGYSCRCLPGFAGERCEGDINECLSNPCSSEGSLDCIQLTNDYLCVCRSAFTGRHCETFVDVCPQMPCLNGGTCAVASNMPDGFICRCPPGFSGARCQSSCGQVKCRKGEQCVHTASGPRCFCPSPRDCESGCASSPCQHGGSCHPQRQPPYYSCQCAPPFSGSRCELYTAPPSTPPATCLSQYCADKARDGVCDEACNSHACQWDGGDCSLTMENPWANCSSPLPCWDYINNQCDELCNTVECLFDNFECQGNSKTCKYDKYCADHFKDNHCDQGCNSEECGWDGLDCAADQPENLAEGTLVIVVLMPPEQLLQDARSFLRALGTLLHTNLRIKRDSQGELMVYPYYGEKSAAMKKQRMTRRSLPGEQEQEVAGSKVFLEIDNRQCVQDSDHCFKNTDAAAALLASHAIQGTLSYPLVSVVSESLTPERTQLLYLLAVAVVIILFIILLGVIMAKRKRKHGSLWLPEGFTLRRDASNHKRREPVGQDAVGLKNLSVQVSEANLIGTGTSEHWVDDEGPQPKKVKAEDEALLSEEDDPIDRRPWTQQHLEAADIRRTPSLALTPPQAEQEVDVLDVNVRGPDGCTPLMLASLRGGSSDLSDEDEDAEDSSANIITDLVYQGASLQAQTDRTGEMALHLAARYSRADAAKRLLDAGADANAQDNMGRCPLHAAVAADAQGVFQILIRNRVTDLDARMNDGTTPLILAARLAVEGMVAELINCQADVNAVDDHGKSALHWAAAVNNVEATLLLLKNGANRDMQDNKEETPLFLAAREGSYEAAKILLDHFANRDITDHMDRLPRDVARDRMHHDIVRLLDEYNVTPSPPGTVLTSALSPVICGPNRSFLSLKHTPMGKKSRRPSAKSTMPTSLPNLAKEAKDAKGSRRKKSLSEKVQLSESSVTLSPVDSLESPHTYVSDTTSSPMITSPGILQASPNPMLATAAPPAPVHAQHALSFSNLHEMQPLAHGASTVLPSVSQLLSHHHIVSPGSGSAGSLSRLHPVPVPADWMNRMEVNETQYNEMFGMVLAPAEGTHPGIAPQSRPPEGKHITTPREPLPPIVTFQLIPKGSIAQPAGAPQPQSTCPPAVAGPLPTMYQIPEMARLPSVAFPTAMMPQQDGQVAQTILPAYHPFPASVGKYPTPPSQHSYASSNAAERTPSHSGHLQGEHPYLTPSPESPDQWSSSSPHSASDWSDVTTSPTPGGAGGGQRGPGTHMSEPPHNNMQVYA
In experiment [6] the target is Pro-neuregulin-1, membrane-bound isoform (Homo sapiens) (UniProt Q02297). Briefly: NRG1 binders on small-molecule microarrays, primary screen, psychiatric disease protein project, biochemical, small-molecule microarray, fluorescence 635/667 (AID 1075).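 Further: score combines 667 nm spot fluorescence with signal to noise.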 The conditions noted are these: NRG1 binding, 635 nm fluorescence, higher = more signal.
Pro-neuregulin-1, membrane-bound isoform (Homo sapiens), sequence (Q02297 whole entry, looked up, the tested form may be a part, canonical isoform): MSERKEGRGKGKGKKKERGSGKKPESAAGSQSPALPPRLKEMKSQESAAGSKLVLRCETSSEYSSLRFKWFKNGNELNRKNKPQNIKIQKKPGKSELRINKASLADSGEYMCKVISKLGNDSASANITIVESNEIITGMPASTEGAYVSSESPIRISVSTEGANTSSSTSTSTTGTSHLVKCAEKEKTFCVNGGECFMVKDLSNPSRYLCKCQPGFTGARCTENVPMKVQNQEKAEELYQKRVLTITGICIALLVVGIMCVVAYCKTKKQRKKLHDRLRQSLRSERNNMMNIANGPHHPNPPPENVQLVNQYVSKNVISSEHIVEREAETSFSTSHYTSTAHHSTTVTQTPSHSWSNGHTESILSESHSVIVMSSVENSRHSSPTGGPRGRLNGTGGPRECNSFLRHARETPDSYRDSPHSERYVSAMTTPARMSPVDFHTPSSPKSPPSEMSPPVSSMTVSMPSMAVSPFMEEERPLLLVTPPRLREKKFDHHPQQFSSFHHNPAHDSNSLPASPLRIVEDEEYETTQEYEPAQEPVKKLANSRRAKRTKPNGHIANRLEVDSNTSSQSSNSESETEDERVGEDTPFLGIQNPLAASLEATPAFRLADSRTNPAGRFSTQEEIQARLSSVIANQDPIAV
Experiment [7] relates to Neuregulin-1 EGF-like domain. Briefly: binders of neuregulin-1 EGF-like domain, primary screen, biochemical, small-molecule microarray, 635 nm fluorescence (AID 1081).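 Further: binding of the protein to compounds printed on small-molecule microarray slides.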 The following applies: small-molecule microarray binding, higher = more signal.
Experiment [8] in a line: FRG1 promoter luciferase signal modulators, primary screen, FRG1 inhibition for FSHD, cell-based, C2C12 myotubes, firefly/Renilla luciferase, luminescence (AID 1084). The conditions noted are these: higher = more signal, called active from +8 up or from −8 down.
Experiment [9] is described as follows: binders of probe aFST on microarray, primary screen, stem cell growth factor project, biochemical, small-molecule microarray, fluorescence 635/667 (AID 1086).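 Further: score merges 667 nm fluorescence with signal-to-noise of each printed compound spot.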 The following applies: higher = more signal.
The nature of experiment [10]: binders of probe aHhip on microarray, primary screen, stem cell growth factor project, biochemical, small-molecule microarray, fluorescence 635/667 (AID 1087).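 Further: score merges spot fluorescence at 667nm with spot signal to noise ratio.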 The conditions noted are these: higher = more signal.

In the case of `CN1C(=O)C2C=CC(C(O)C3=C[C@H]4C[C@@H](C3)C4(C)C)N(Nc3ccccc3)C2C1=O` (stereo not given in full), the composite z-score in experiment [1] is 1.23; in [2] it was 0.329; in [3] it was -0.0454; in experiment [4], 0.677; in [5], 1.49; in experiment [6], 0.986. Moreover, the composite z-score in experiment [7] is 1.02; in [9] it was 1.23; in experiment [10] it was 0.064. The z-score in experiment [8] is 0.175 (inactive).

With `CN1C(=O)C2C=CC(C(O)Cc3ccccc3)N(Nc3ccccc3)C2C1=O` (stereo not given), the composite z-score in [1] was 0.0217; in experiment [2] it was -0.576; in experiment [3], -0.116; in [4] it was 0.294; in [5], 1.21; in experiment [6] it was 1.38. For the same compound, the composite z-score in experiment [7] was 1.13; in experiment [9], 0.0791; in experiment [10], -0.236. Moreover, in [8], the z-score was 0.84 (inactive).

In the case of `O=C1C2C=CC(C(O)C3CCCCC3)N(Nc3ccc([N+](=O)[O-])cc3)C2C(=O)N1c1ccccc1` (stereo not given), the composite z-score in [1] was 0.274; in experiment [2], 0.167; in experiment [3], 0.0333; in experiment [4], 0.239; in [5] it was -0.795; in [6], 1.33. Also, the composite z-score in experiment [7] is 1.18; in experiment [9], -0.688; in experiment [10], -0.236. For the same compound, the z-score in experiment [8] is -1.48 (inactive).

As for `C=CCOC(=O)[C@@H]1[C@H]2C(=O)O[C@H](c3ccccc3)[C@H](c3ccccc3)N2[C@H](c2ccc(OCCOC(=O)[C@@H]3C[C@@H]4C(=O)N[C@@H](CCCC[N+](C)(C)C)C(=O)N4[C@@H]3c3cccc(OCCO)c3)cc2)[C@@]12C(=O)Nc1ccc(I)cc12`, the composite z-score was 0.443 in experiment [1]; 0.54 in experiment [2]; 0.0378 in experiment [3]; 0.291 in experiment [4]; 0.872 in [5]; 0.498 in experiment [6]. In addition, the values for the composite z-score in experiment [7], in [9] and in [10] were 1.23, 0.493 and -0.117, respectively. The z-score in experiment [8] was 3.07 (inactive).

Regarding `C=CCNC(=O)[C@H]1[C@@H]2C(=O)O[C@@H](c3ccccc3)[C@@H](c3ccccc3)N2[C@@H](c2ccc(O)cc2)[C@]12C(=O)N(C(=O)OCCOC)c1ccc(C#CCNC(N)=O)cc12`, the composite z-score is -0.14 in experiment [1]; -0.019 in experiment [2]; -0.0996 in [3]; 0.379 in [4]; 0.729 in experiment [5]; 0.0037 in experiment [6]. Further, the composite z-score in experiment [7] is 0.879; in experiment [9], 0.007; in [10], 0.0722. Further, the z-score in experiment [8] was -0.226 (inactive).

For `C=CCNC(=O)[C@H]1[C@@H]2C(=O)O[C@@H](c3ccccc3)[C@@H](c3ccccc3)N2[C@@H](c2ccc(OCCO)cc2)[C@]12C(=O)N(C(=O)OCCOC)c1ccccc12`, the composite z-score in experiment [1] was -0.268; in [2] it was 0.847; in experiment [3], 0.0732; in [4] it was 0.591; in [5] it was 1.45; in experiment [6], 1.53. Moreover, the figures for the composite z-score in experiment [7], in experiment [9] and in [10] were 1.38, 0.854 and 0.251, respectively. Further, the z-score in experiment [8] is -2.56 (inactive).

As to `COc1ccc(C(O)C2C=CC3C(=O)N(c4ccccc4)C(=O)C3N2Nc2ccccc2F)cc1OCc1ccccc1` (stereo not given), the composite z-score in [1] is 0.873; in experiment [2], -0.217; in [3], 0.5; in experiment [4] it was 0.775; in experiment [5] it was 1.65; in [6] it was 1.17. Besides, the composite z-score in experiment [7] is 0.99; in experiment [9], 1.1; in experiment [10] it was 0.0274. The z-score in experiment [8] was 3.15 (inactive).

With `C=C/C=C/[C@H]1C(=C)CN([C@@H](Cc2ccccc2)C(=O)OC)[C@@H]1[C@H](O)Cc1ccccc1`, the composite z-score in [1] was 0.042; in [2], -0.951; in [3], -0.203; in experiment [4], -0.189; in experiment [5] it was -1.06; in [6], -0.824. The values for the composite z-score in experiment [7], in experiment [9] and in experiment [10] were -0.5, -0.364 and -0.455, respectively. The z-score in [8] was -0.164 (inactive).

Turning to `O=C(NCC(F)(F)F)[C@@H]1c2ccccc2C(=O)N(C2CCCCC2)[C@H]1c1ccc(CO)cc1`, the composite z-score in experiment [1] was -0.176; in experiment [2], -0.527; in [3], -0.116; in experiment [4], 0.0931; in experiment [5], 0.154; in experiment [6], 1.61. In addition, the composite z-score in [7] is 0.611; in [9], 0.249; in experiment [10] it was 0.0505. In addition, in experiment [8], the z-score was -1.46 (inactive).

Take `COC(=O)[C@@]1(Cc2ccc(OC)cc2)[C@H]2c3cc(C(=O)N4CCCC4)n(Cc4ccsc4Br)c3C[C@H]2CN1C(=O)c1ccccc1`: the composite z-score was 0.588 in experiment [1]; -0.594 in experiment [2]; -0.1 in experiment [3]; 0.188 in [4]; 1.6 in [5]; 1.68 in experiment [6]. Also, the composite z-score in experiment [7] was 1.08; in [9], 1.37; in experiment [10], -0.367. Also, in [8], the z-score is 3.4 (inactive).

With `CCOC1=C2C(CN(S(=O)(=O)c3ccc(C)cc3)C2c2ccc(C)cc2)C2C(=O)N(c3ccccc3)C(=O)C2C1` (stereo not given), the composite z-score in [1] was -0.208; in experiment [2], -0.155; in experiment [3] it was -0.0074; in [4], 0.347; in [5], 1.25; in experiment [6], 0.752. Further, the composite z-score in experiment [7] is 1.03; in experiment [9], 0.585; in [10] it was -0.0618. For the same compound, the z-score in [8] was -0.62 (inactive).

On to `CC(C)(C)OC(=O)CC[C@@]12N=C(c3ccc(OCCCO)cc3)O[C@@H]1c1ccccc1N(CCS(=O)(=O)c1ccccc1)C2=O`, for which the composite z-score in [1] was 0.742; in experiment [2] it was 0.066; in [3] it was -0.0174; in experiment [4], -0.366; in experiment [5] it was 0.893; in experiment [6] it was 0.729. Moreover, the figures for the composite z-score in experiment [7], in [9] and in experiment [10] were 1.11, 0.687 and 0.0302, respectively. Besides, in [8], the z-score was -2.9 (inactive).

As for `CCCCC(O)C1C=CC2C(=O)N(c3ccccc3)C(=O)C2N1Nc1ccccc1F` (stereo not given), the composite z-score in experiment [1] worked out at 1.12; in experiment [2], 0.0488; in [3], 0.256; in experiment [4], 0.516; in [5], 0.829; in experiment [6], 1.15. In addition, the results for the composite z-score in experiment [7], in [9] and in experiment [10] were 1.2, 1.75 and 0.953, respectively. The z-score in [8] was 0.221 (inactive).

Take `CC(C)c1ccc(NN2C(C(O)C(c3ccccc3)c3ccccc3)C=CC3C(=O)N(c4ccccc4)C(=O)C32)cc1` (stereo not given): the composite z-score in experiment [1] is -0.304; in [2], -0.612; in experiment [3], 0.116; in experiment [4] it was 0.903; in experiment [5] it was 1.53; in experiment [6], 1.63. For the same compound, the composite z-score stood at 1.26 in experiment [7], 1.25 in experiment [9] and 0.452 in experiment [10]. Besides, the z-score in [8] is 0.358 (inactive).

With `C=C(CCCC)/C(=C/C[C@@H](OC(C)=O)c1ccccc1OCCO)c1cnc2ccccc2c1`, the composite z-score in experiment [1] is 0.0298; in experiment [2] it was 1.08; in [3] it was -0.0633; in experiment [4] it was -0.036; in experiment [5], 0.13; in [6] it was 0.967. Also, the composite z-score in experiment [7] came out at 0.95; in [9] it was 0.0983; in [10], 0.176. Besides, the z-score in [8] was -0.983 (inactive).

For the compound `O=C1C2C=CC(C(O)c3c(F)cccc3Cl)N(Nc3ccccc3)C2C(=O)N1c1ccccc1` (stereo not given), the composite z-score is -0.0072 in experiment [1]; -0.0274 in experiment [2]; 0.0363 in [3]; 0.354 in experiment [4]; 1.7 in [5]; 1.86 in experiment [6]. Further, the composite z-score is 1.25 in experiment [7], 1.09 in experiment [9] and -0.359 in [10]. In addition, the z-score in experiment [8] is -3.84 (inactive).
